For part of these data: Results with a measured potency or affinity are listed apart.
How the values were obtained:
[1] = tested on: Staphylococcus aureus; assay: Antibacterial activity against Staphylococcus aureus MRSA ATCC 43300 (CO-ADD:GP_020); MIC in CAMBH media using NBS plates, by Resazurin F(560/590); format: functional; conditions: Concentration 20 uM, ASSAY_TEST Inhibition of Bacterial Growth, detection method Resazurin, Fluorescence (ex560/em590), MEDIA CAMHB, plate type 384well, CORNING #3640, time 18 hr
[2] = tested on: Acinetobacter baumannii; assay: Antibacterial activity against Acinetobacter baumannii ATCC 19606 (CO-ADD:GN_034); MIC in CAMBH media using NBS plates, by Resazurin F(560/590); format: functional; conditions: Concentration 20 uM, ASSAY_TEST Inhibition of Bacterial Growth, detection method Resazurin, Fluorescence (ex560/em590), MEDIA CAMHB, plate type 384well, CORNING #3640, time 18 hr
[3] = tested on: Escherichia coli; assay: Antibacterial activity against Escherichia coli ATCC 25922 (CO-ADD:GN_001); MIC in CAMBH media using NBS plates, by Resazurin F(560/590); format: functional; conditions: Concentration 20 uM, ASSAY_TEST Inhibition of Bacterial Growth, detection method Resazurin, Fluorescence (ex560/em590), MEDIA CAMHB, plate type 384well, CORNING #3640, time 18 hr
[4] = tested on: Klebsiella pneumoniae; conditions: Concentration 20 uM; ASSAY_TEST Inhibition of Bacterial Growth; detection method Absorption (OD600); MEDIA CAMHB; plate type 384well; NBS; CORNING #3640; time 18 hr
[5] = tested on: Candida albicans; conditions: 20 µM
[6] = tested on: Cryptococcus neoformans; conditions: Concentration 20 uM; ASSAY_TEST Inhibition of Fungal Growth; detection method Resazurin; Absorption (OD600-OD570); plate type 384well; NBS; CORNING #3640

| SMILES | Inhibition [1] [%] | Inhibition [2] [%] | Inhibition [3] [%] | Inhibition [4] [%] | Inhibition [5] [%] | Inhibition [6] [%] |
| --- | --- | --- | --- | --- | --- | --- |
| COC(=O)c1c(-c2ccccc2)[nH]c(-c2nccc3ccccc23)c1C(=O)OC | 3.54 | 6.34 | 1.46 | 12.08 | 2.5 | -2.2 |
| CCOC(=O)C1(C#N)C(=O)CS/C1=N/c1ccccc1Cl (stereo unspecified) | 19.69 | 6.45 | 0.68 | 8.87 | 1.9 | -13.01 |
| NS(=O)(=O)c1cc2c(cc1Cl)NC(CC1CCCC1)NS2(=O)=O (stereo unspecified) [CYCLOPENTHIAZIDE] | 1.39 | 8.9 | -12.38 | 7.07 | 3.92 | 5.84 |
| O=C(Nc1cccc2ccccc12)c1ccccc1 | 1.57 | -13.68 | 5.05 | -4.37 | 0.1 | -4.91 |
| C(=N\n1cnnc1)/c1ccc2c(c1)CCC2 | 10.16 | -8.61 | 2.79 | 9.91 | 12.8 | -5.02 |
| Cc1ccc(S(=O)(=O)N(C)C)cc1[N+](=O)[O-] | -7.75 | -5.08 | -0.42 | 1.49 | 0.81 | -3.84 |
| Cc1ccc([N+](=O)[O-])cc1NC(=O)Nc1ccc(S(N)(=O)=O)cc1 | 2.59 | 7.91 | 0 | 0.38 | -0.57 | -7.76 |
| Oc1ccc(/N=N/c2nccs2)c(O)c1 | -2.42 | 12.54 | -3.78 | 17.07 | 29.2 | 2.7 |
| O=C(c1ccc(Cl)nc1)c1cccs1 | -3.15 | 14.95 | -2.66 | 4.42 | 2.35 | -1.99 |
| Oc1ccc(/N=N/c2ccccc2)c(O)c1/N=N/c1ccccc1 | -22.17 | 3.79 | -20.22 | -6.85 | 8.07 | 33.55 |
| CSc1nc(N)c(C(=O)NC2CCCCC2)s1 | 30.14 | -5.51 | 5.05 | 13.28 | 8.55 | -3.08 |
| NC(=O)CCC(C(=O)O)N1C(=O)C2C3CCC(C3)C2C1=O (stereo unspecified) | -3.52 | -4.02 | -8.27 | 4.97 | 2.39 | -5.24 |
| Cc1ccc(/N=N/c2ccc(C)cc2NC(=O)Nc2ccccc2F)cc1 | 3.8 | 6.73 | 1.93 | 9.05 | 6.78 | 3.6 |
| Nc1ccc(Nc2ccccc2)c(S(=O)(=O)O)c1 | 8.54 | 9.36 | -14.68 | 15.42 | 18.9 | 17.91 |
| O=C(Oc1ccccc1)c1cccc2cccc(C(=O)Oc3ccccc3)c12 | 17.84 | 0.5 | -0.78 | 14.06 | 7.13 | -3.03 |
| COc1ccn(C2CCCCO2)c(=O)n1 (stereo unspecified) | 1.35 | -10.23 | 3.33 | 6.04 | 0.65 | -5.3 |
| C#CCSc1nc(-c2ccco2)n[nH]1 | 6.25 | 16.42 | -3.2 | 9.41 | 3.4 | -6.15 |
| COc1ccc2c(C)cc(C)nc2n1 | 4.34 | -9.69 | 1.95 | -0.51 | 3.88 | -1.59 |
| CCN(CC)CCN1c2ccccc2Sc2ccc3ccccc3c21 | 2.63 | -0.08 | 11.87 | 8.87 | 0.24 | -5.58 |
| Cn1nc(N)c2ncc(C(Cl)(Cl)Cl)nc21 | -7.62 | -8.78 | 5.5 | 9.07 | 10.5 | -10.84 |
| CC(=O)CC(=O)Nc1ccc2ccccc2c1 | -8 | 10.6 | 5.41 | 9.32 | 7.43 | -13.72 |
| COC(=O)c1cc2c(n1S(=O)(=O)c1ccc(C)cc1)C(=O)C(=O)c1[nH]cc(C(=O)OCc3ccccc3)c1-2 | 12.8 | -9.93 | 4.92 | 10.02 | -2.87 | -5.89 |
| O=C(O)C1OCC2(CO1)COC(C(=O)O)OC2 (stereo unspecified) | 10.92 | -13.06 | 10.47 | 3.27 | 1.43 | -1.34 |
| Cc1nc2c(O)cccc2cc1CO | 12.47 | -18.52 | 6.1 | 7.86 | -0.94 | -5.84 |
| CSc1ccc(NC(=O)Nc2ccccc2C(N)=O)cc1 | 16.3 | 11.66 | 11.12 | 15.39 | 4.24 | 3.99 |
| c1ccc(NCCSc2nc3ccccc3s2)cc1 | 32.95 | -17.22 | 10.16 | 12.47 | 3.32 | 13.76 |

| SMILES | Inhibition [1] [%] | Inhibition [2] [%] | Inhibition [3] [%] | Inhibition [4] [%] | Inhibition [5] [%] | Inhibition [6] [%] |
| --- | --- | --- | --- | --- | --- | --- |
| CC(=O)OCCN1c2ccccc2Sc2cnccc21 | -12.23 | -1.85 | -8.04 | 5.46 | 1.65 | -8.61 |
| O=c1c(-c2ccc(O)cc2)coc2cc(O)cc(O)c12 [GENISTEIN] | 3.06 | 1.42 | 2.99 | 22.48 | 6.45 | -7.01 |
| CO/N=C1/C=C(C)C(=O)C(C)=C1C | 4.57 | -1.27 | 14.83 | 1.18 | -2 | -4.8 |
| CCCCOC(=O)c1cccnc1 | 2.44 | -6.99 | 12.49 | 13.5 | 1.04 | -0.89 |
| CCN(CC)CCNC(=O)c1ccc(NCN2C(=O)NC(c3ccccc3)(c3ccccc3)C2=O)cc1 | 12.78 | -11.12 | 11.42 | 8.03 | 1.74 | -3.88 |
| Nc1ccc(NC(=O)Nc2ccc(N)cc2)cc1 | -0.09 | -11.79 | 5.61 | 0.94 | -2.34 | -9.22 |
| CCCCNc1cc(Cl)nc(N)n1 | 19.23 | -9.43 | 4.85 | 9.91 | 0.7 | -8.27 |
| N#CCc1cnc2ccccc2n1 | 13.21 | -15.61 | 3.75 | 2.07 | -2.07 | -9.92 |
| C=CCN1CCN(c2ccncc2S(=O)(=O)N2CCN(C)CC2)CC1 | 11.93 | 5.76 | 5.47 | 7.93 | -0.33 | -11.5 |
| Cc1nc([N+](=O)[O-])cn1-c1nc2ccccn2c1[N+](=O)[O-] | 12.97 | -5.05 | 12.78 | 11.88 | 4.75 | -6.88 |
| c1cncc(-c2nc3ccccc3s2)c1 | -7.01 | 4.56 | -11.97 | 2.37 | 4.69 | 25.76 |
| COc1ccc2c(c1)c1ccc3c(c1n2C)C(=O)C=CC3=O | -28.89 | 3.5 | -18.56 | 4.14 | 7 | 0.4 |
| CCOc1ccc(/C=C2\CCc3ccccc3C2=O)cc1 | -3.91 | -2.84 | -2.65 | 4.93 | 5.43 | -7.99 |
| CCOc1ccc(NC(=O)C2CCCN(C)C2)cc1 (stereo unspecified) | 8.6 | 6.87 | -2.25 | 20.11 | 9.11 | -4.92 |
| CC(=O)NCCCOc1ccc([N+](=O)[O-])cc1Cl | 3.67 | -1.89 | 11.85 | 3.56 | 0.9 | -4.3 |
| CC(C)COC(=O)NC1c2ccccc2Oc2ccccc21 | 8.22 | -2.15 | 3.09 | 8.74 | 5.64 | -2.37 |
| Cc1ccc(NC(=O)Nc2c(Cl)cccc2Cl)cn1 | 20.25 | -2.44 | -14.35 | 6.22 | 3.4 | 18.5 |
| OC(COc1ccc(Cl)cc1)CN1CCN(c2cccc(Cl)c2)CC1 (stereo unspecified) | 15.95 | -3.41 | 10.45 | 10.9 | -0.89 | -14.11 |
| CCCN=C(S)Nc1ccccc1 | -20.14 | -0.42 | -3.75 | 7.36 | 4.15 | 1.71 |
| O=[N+]([O-])/C=C/c1cc2ccccc2[nH]1 | 0.82 | -9.9 | 9.79 | 7.79 | 46.8 | -1.09 |
| COC(=O)C1=CC(=O)N2CCN=C2S1 | 6.62 | 15.89 | -3.52 | 13.6 | 3.42 | -1.02 |
| NC(=O)Oc1cccc(OC(N)=O)c1 | 9.68 | -13.95 | 4.31 | 5.21 | 2.21 | -9.78 |
| Nc1ccc(OC(=O)Nc2ccc(O)cc2)cc1 | -11.3 | 1 | -11.72 | 2.2 | -2.4 | 12.42 |
| CC(=O)OC1COC(OC(C)=O)CO1 (stereo unspecified) | -14.46 | -1.98 | -12.48 | 0.6 | -0.61 | 10.42 |
| c1ccc2c(c1)nnn2-c1ccncc1 | -3.68 | -2.01 | -7.33 | 4.04 | 1.59 | -7.26 |

From ChEMBL document CHEMBL4296182, “CO-ADD screening of NIH NCI Diversity Set V”
